# Several values for one entry are separate records, joined by “and”; a condition that tells them apart may be missing. Equal entries are not always repeated. Records with an inconclusive call do not appear. A call without a number means that no potency is given here. Activity calls are given as the source filed them. Unless noted, calls follow the shape of the dose curve; as a rule, active = well fitted curve in the direction sought with a large enough effect; inconclusive = small, poorly fitted or top-dose-only effect, or another doubt; inactive = no such curve, though single readings can be large; an effect the other way counts as inactive or inconclusive.
# Tests used:
# [1] = Nrf2 qHTS screen for inhibitors: Validation (AID 493153; active = well fitted inhibition curve with a large enough effect in the main read-out, with a control signal flat, not every such curve was filed as active); details: A549 ARE-Fluc reporter, 18-24 h; Potency: luciferase luminescence; viability change: measured here: cytotoxicity max response; luciferase luminescence, at 46.1 µM (top of the series)
# Outline: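 In this counterscreened reporter format, each well gives two signals: CellTiter-Fluor fluorescence for cytotoxicity and ARE-luciferase luminescence for Nrf2 function. A549 ARE_Fluc cells in 5% FBS OPTI-MEM were exposed to compound titrations for 18-24 h.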
# [2] = qHTS for Inhibitors of Cell Surface uPA Generation: Validation Assay (AID 493164); details: mouse cells, plasminogen activation; series mostly up to 38.3 µM;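 also: RAW 264.7 macrophage cells exposed to compound for 18 h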
# Outline: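 Compounds are titrated over seven points (2.45 nM–38.3 uM final) onto pre-plated RAW 264.7 cells and incubated for 18 h. Retained intracellular ATP, measured with ATP-Lite, indicates blocked lethal factor entry.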
# [3] = target: Galactokinase (Homo sapiens) (UniProt P51570); assay: qHTS Validation Assay for Inhibitors of Human Galactokinase (GALK) (AID 493189); details: purified human GALK enzyme activity, qHTS 7-point titration; series mostly up to 57.5 µM
# Galactokinase (Homo sapiens), sequence (P51570 whole entry, looked up): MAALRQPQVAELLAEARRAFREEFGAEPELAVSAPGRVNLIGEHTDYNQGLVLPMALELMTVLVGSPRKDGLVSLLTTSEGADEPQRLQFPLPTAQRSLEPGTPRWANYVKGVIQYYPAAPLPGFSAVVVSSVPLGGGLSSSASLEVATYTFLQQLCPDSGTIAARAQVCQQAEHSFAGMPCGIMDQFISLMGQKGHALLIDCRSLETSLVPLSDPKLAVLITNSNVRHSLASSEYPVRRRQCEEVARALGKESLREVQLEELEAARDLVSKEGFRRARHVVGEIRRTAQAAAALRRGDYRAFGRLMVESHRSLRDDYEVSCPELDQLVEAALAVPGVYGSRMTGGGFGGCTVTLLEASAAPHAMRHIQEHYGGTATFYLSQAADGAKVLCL
# Outline: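 Luminescence from leftover ATP (Kinase-Glo Plus, 10 min) served as read-out after a 1 h room-temperature reaction of 5 nM GALK, 100 uM galactose and 35 uM ATP at pH8.0.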
# [4] = Validation screen for small molecules that induce DNA re-replication in SW480 colon adenocarcinoma cells (AID 504364); details: DNA re-replication phenotype (high-content imaging); series mostly up to 46.1 µM
# Outline: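 Hoechst-stained SW480 nuclei, imaged at 405 nm excitation after 48 hr compound exposure, were counted for elevated DNA content as the re-replication signal.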
# [5] = target: Peptidyl-prolyl cis-trans isomerase NIMA-interacting 1 (Homo sapiens) (UniProt Q13526); assay: qHTS Validation Assay to Find Inhibitors of Pin1 (AID 504536; active = well fitted inhibition curve with a large enough effect in the polarisation, with a control signal flat, not every such curve was filed as active; the % refers to the polarisation); details: Pin1 fluorescence polarization peptide binding assay; series mostly up to 57.5 µM
# Peptidyl-prolyl cis-trans isomerase NIMA-interacting 1 (Homo sapiens), sequence (Q13526 whole entry, looked up): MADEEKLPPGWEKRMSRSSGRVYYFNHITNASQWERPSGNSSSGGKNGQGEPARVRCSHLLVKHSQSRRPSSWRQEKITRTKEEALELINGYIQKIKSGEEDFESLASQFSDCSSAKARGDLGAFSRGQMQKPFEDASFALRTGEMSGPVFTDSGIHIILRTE
# Outline: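 Fluorescence polarization competition: compounds (titration) displace HiFluor-488-labeled Pin1-1b peptide from Pin1 (0.3 uM final) in pH 7.5 HEPES buffer with DTT, 10 min at room temperature; %Activity normalized to no-enzyme wells, curves fitted.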
# [6] = target: Phosphoglycerate kinase, glycosomal (Trypanosoma brucei brucei) (UniProt P07378); assay: qHTS Validation Assay to Find Inhibitors of Phosphoglycerate Kinase (AID 504547); details: enzymatic PGK inhibition, coupled luminescence read-out; series mostly up to 57.5 µM
# Phosphoglycerate kinase, glycosomal (Trypanosoma brucei brucei), sequence (P07378 whole entry, looked up): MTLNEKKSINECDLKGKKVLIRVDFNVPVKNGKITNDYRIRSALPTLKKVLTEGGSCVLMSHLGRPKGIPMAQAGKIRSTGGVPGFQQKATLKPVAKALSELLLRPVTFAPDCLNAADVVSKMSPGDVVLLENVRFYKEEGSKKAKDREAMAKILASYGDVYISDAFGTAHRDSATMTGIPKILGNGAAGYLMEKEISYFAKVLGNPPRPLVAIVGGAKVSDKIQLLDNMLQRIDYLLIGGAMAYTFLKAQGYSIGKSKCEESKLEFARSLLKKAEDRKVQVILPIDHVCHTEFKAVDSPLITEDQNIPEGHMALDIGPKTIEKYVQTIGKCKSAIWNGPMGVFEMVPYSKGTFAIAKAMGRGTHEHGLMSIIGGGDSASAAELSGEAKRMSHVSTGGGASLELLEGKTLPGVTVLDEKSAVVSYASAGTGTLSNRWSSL
# Outline: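 Compounds are pinned into the substrate/PGK mixture, and GAPDH (100nM final) is added to start the reaction by producing 1,3-BPG. After 60 minutes at room temperature, Kinase-Glo Plus is added and luminescence is measured 10 minutes later.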
# [7] = target: phosphoglycerate mutase (Leishmania major) (UniProt Q4Q090); assay: qHTS Validation Assay to Find Inhibitors of Phosphoglycerate Mutase (AID 504548); details: biochemical enzyme activity; series mostly up to 57.5 µM
# phosphoglycerate mutase (Leishmania major), sequence (Q4Q090 1-553): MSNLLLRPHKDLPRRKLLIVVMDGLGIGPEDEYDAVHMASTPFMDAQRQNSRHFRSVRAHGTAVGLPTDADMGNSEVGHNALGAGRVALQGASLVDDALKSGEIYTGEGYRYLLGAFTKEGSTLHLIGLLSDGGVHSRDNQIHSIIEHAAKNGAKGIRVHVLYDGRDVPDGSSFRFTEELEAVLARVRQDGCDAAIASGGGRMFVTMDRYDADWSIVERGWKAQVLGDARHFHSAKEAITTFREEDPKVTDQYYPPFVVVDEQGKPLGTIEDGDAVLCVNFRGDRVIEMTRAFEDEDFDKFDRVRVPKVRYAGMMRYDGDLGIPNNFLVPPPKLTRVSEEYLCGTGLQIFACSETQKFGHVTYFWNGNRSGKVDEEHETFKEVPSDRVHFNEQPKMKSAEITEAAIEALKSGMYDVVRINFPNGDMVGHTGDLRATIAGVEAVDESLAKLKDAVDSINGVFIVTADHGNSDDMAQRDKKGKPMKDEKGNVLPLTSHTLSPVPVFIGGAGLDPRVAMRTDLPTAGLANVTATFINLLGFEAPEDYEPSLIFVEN
# Outline: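 Luminescent end-point read-out via Kinase-GloPlus after a 10-minute development. Reaction: 1.25nM Leishmania major PGAM with substrate and compound, 45 minutes at room temperature in TEA buffer (pH 7.6) with MgCl2 and Tween-20.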
# [8] = target: Ubiquitin carboxyl-terminal hydrolase 1 (Homo sapiens) (UniProt O94782); assay: Inhibitors of USP1/UAF1: Pilot qHTS (AID 504865); details: purified USP1/UAF1, Ub-rhodamine cleavage fluorescence; series mostly up to 114 µM;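 also: rhodamine fluorescence freed from ubiquitin-rhodamine substrate followed over time; top concentration of the series differs between compounds; nearly all actives have a fitted effect of over 35% in size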
# Ubiquitin carboxyl-terminal hydrolase 1 (Homo sapiens), sequence (O94782 whole entry, looked up): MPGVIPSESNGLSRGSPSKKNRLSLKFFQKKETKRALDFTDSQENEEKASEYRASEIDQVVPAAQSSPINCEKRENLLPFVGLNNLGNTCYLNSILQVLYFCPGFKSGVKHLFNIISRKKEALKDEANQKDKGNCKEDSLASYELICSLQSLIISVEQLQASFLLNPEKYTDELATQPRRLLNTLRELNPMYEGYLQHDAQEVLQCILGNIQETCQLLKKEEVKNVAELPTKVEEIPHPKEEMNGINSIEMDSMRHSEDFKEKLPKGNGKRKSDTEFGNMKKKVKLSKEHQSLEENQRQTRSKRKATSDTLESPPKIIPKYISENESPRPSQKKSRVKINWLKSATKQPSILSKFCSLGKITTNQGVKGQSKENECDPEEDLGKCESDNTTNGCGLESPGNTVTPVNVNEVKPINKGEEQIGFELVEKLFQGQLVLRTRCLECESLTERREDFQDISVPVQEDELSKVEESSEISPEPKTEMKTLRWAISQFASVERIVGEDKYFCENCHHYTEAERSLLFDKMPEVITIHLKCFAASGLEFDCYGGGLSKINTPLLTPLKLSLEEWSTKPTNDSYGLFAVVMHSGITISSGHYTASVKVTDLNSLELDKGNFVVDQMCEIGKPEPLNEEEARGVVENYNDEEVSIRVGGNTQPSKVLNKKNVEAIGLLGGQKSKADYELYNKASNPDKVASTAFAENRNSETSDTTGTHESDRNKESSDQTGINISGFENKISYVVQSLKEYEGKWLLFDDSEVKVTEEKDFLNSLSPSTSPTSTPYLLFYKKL
# Outline: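 1nM USP1/UAF1 + cpd, 15 min RT; start w/ Ub-Rho 150nM final; kinetic FL 480/540 nm, 6 reads q60 s. Buffer 50mM HEPES pH 7.8, 0.5mM EDTA, 1mM TCEP, 0.01% Tween-20, 0.1 mg/ml BSA.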
# [9] = qHTS for Inhibitors of ATXN expression: Validation of Cytotoxic Assay (AID 588349); details: cytotoxicity counter-screen for ATXN expression inhibitors, cell viability; series mostly up to 57.1 µM; also: potency is read from the fitted curve at half-maximal effect
# Outline: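 Toxicity of test compounds toward HEK293 cells is scored from cellular ATP content measured by CellTiter Glo. Cells receive titrated doses and incubate 72 hr at 37 degrees C beforehand.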
# [10] = qHTS for Inhibitors of ATXN expression: Validation (AID 588378); details: cell-based ATXN2 expression reporter assay, luminescence; series mostly up to 57.1 µM; also: nearly all actives have a fitted effect of over 75% in size; also: potency is read from the fitted curve at half-maximal effect
# Outline: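 Cells: HEK293-ATXN2-FFLuc, phenol-red free DMEM, 2 h attachment. Compound pin-transfer, 24 h, 37 degrees C, 5% CO2. CellTiter-Fluor 30 min, Ex405/Em525; Bright-Glo 5 min, luminescence 2 s exposure.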
# [11] = target: Androgen receptor (Homo sapiens) (UniProt P10275); assay: qHTS assay for small molecule agonists of androgen receptor signaling (AID 588515; active = well fitted curve in the direction sought with a large enough effect in the signal ratio, with a control signal flat; the % refers to the signal ratio); details: AR-UAS-bla HEK293, beta-lactamase ratio, agonist 16 h; activation: stronger effect = higher value
# Androgen receptor (Homo sapiens), sequence (P10275 whole entry, looked up): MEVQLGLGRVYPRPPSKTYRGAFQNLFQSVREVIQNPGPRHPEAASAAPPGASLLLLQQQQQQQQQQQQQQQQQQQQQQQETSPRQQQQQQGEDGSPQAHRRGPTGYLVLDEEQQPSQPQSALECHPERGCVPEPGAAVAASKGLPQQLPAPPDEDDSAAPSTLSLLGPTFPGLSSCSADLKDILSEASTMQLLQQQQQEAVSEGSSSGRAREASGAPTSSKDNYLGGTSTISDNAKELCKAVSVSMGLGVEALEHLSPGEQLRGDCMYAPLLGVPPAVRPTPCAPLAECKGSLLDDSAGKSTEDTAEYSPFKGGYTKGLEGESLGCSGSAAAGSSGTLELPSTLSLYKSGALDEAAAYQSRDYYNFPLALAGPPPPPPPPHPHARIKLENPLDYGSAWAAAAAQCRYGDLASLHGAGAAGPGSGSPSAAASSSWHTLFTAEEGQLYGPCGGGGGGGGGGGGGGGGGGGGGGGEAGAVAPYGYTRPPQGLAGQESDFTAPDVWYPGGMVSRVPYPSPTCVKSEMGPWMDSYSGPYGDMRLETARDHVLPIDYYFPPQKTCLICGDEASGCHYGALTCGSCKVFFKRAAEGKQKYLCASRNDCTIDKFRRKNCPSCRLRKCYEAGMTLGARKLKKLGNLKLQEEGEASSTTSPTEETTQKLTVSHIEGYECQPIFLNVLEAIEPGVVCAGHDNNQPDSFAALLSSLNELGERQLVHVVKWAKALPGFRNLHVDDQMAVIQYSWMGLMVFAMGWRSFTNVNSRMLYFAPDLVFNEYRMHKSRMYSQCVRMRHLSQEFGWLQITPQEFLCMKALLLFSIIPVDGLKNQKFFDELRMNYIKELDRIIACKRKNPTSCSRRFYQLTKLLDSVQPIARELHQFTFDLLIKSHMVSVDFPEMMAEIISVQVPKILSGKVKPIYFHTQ
# Outline: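 Stimulation of an AR-responsive β-lactamase reporter in GripTite HEK293 cells was measured after 16 h compound exposure at 37 °C, via CCF4 fluorescence after 2 h RT. EC50 from Hill fits, normalized to R1881 at 30 nM.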
# [12] = target: Androgen receptor (Homo sapiens) (UniProt P10275); assay: qHTS assay for small molecule antagonists of androgen receptor signaling (AID 588516; active = well fitted curve in the direction sought with a large enough effect in the signal ratio, with a control signal flat, not every such curve was filed as active; the % refers to the signal ratio); details: AR-UAS-bla HEK293, beta-lactamase ratio, antagonist mode, 16 h; series mostly up to 76.8 µM
# Outline: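 HEK293 AR-UAS-bla cells, 10% dialyzed FBS medium; cpd titration + R1881 10 nM final, 16 h 37 C; CCF4 2 h RT; FRET ratio; IC50/efficacy via Hill fit.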
# [13] = target: Bile acid receptor (Homo sapiens) (UniProt Q96RI1); assay: qHTS assay for small molecule antagonists of farnesoid X receptor signaling (AID 588526; calls by dose curve); details: HEK293T FXR-UAS-bla, beta-lactamase ratio, antagonist mode; series mostly up to 76.7 µM
# Bile acid receptor (Homo sapiens), sequence (Q96RI1 whole entry, looked up): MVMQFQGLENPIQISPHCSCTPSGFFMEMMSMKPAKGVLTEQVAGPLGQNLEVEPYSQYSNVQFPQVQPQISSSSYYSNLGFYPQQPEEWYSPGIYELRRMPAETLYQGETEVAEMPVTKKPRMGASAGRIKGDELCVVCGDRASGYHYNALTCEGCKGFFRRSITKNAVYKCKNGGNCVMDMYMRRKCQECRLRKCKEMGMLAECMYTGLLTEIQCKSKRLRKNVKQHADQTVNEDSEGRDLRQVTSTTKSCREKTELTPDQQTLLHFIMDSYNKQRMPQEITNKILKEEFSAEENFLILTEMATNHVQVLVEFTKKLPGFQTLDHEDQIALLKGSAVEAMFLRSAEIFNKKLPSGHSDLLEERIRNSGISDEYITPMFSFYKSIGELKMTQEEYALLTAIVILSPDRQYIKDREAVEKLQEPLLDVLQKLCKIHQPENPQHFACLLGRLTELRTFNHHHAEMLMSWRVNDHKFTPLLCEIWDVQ
# Outline: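 Antagonist mode: titrated compounds tested against chenodeoxycholic acid stimulation (normalized to 50 uM CDCA and DMSO) in GeneBLAzer HEK293T cells for 16 h. Beta-lactamase read by CCF4 fluorescence; IC50 from Hill fits.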
# [14] = target: Thyrotropin-releasing hormone receptor (Homo sapiens) (UniProt P34981); assay: qHTS for Small Molecule Agonists and Allosteric Enhancers of Human TRH Receptor: Validation Screen for Agonists (AID 493127;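 active = calcium activation more than 3 SD above the typical response in the agonist read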;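 also: intracellular calcium rise by fluo-8 fluorescence before TRH EC20 addition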); details: TRH receptor agonist cell assay; at 2 µM; stronger effect = higher value
# Thyrotropin-releasing hormone receptor (Homo sapiens), sequence (P34981 whole entry, looked up): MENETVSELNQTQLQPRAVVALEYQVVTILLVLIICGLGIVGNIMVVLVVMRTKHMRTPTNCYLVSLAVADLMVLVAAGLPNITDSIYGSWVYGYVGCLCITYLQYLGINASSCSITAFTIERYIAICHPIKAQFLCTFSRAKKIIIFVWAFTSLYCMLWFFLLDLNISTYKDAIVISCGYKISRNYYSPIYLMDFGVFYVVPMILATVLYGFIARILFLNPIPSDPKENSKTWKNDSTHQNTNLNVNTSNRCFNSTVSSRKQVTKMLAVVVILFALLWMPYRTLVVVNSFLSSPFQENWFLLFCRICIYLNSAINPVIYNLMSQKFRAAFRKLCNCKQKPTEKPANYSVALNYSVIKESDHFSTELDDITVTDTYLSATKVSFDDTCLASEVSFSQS
# Outline: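 Kinetic fluorescence assay of agonist-induced calcium release: overnight-plated TRHR cells, room-temperature fluo-8 loading, baseline then compound addition with per-second reads.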
# [15] = target: DNA dC->dU-editing enzyme APOBEC-3G (Homo sapiens) (UniProt Q9HC16); assay: qHTS for inhibitors of Vif-A3G interactions: Validation (AID 588379); details: Vif-A3G protein interaction assay; series mostly up to 46.1 µM
# DNA dC->dU-editing enzyme APOBEC-3G (Homo sapiens), sequence (Q9HC16 whole entry, looked up): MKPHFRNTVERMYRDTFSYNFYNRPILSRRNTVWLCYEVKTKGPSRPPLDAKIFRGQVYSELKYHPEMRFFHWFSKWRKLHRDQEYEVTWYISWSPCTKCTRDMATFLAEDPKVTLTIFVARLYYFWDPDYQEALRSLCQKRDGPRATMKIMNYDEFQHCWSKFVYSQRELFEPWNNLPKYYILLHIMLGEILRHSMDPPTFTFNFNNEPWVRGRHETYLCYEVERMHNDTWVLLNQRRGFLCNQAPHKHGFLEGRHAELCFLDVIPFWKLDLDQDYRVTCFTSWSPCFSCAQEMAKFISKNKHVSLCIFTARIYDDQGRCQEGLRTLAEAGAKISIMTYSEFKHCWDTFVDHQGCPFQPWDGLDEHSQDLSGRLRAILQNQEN
# Outline: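 Yellow fluorescence (Ex 488, Em 500-530) of Vif-coexpressing HeLa A3G-eYFP cells, scanned by Acumen cytometer, reports blocked A3G degradation. Cells plated at 700/well overnight at 37 deg C before compound addition, then a further overnight compound incubation at 37 deg C.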
Structure (SMILES),Potency [1],viability change [1] [%],outcome [2],outcome [3],outcome [4],outcome [5],outcome [6],outcome [7],Potency [8],Potency [9],Potency [10],activation [11],outcome [12],outcome [13],activation [14],outcome [15]
CN(C)CCN(Cc1cccs1)c1ccccn1,inactive,-0.0804,inactive,inactive,inactive,inactive,inactive,inactive,inactive,inactive,inactive,–,–,–,–,–
CCCCOCCOCCOCc1cc2c(cc1CCC)OCO2,–,–,–,–,–,–,–,–,inactive,–,–,19.3% (inactive) and -3.12% (inactive),inactive,inactive,–,–
Fc1ccc(C(c2ccc(F)cc2)N2CCN(C/C=C/c3ccccc3)CC2)cc1,inactive,-8.46,inactive,inactive,–,inactive,inactive,inactive,–,–,–,–,–,–,–,–
Cc1nc2sccn2c(=O)c1CCN1CCC(=C(c2ccc(F)cc2)c2ccc(F)cc2)CC1,inactive,-8.03,inactive,inactive,inactive,inactive,inactive,inactive,–,inactive,–,–,–,–,–,–
CC(C)NNC(=O)c1ccncc1,inactive,1.54,inactive,inactive,inactive,inactive,inactive,inactive,inactive,inactive,inactive,–,–,–,–,–
C[C@@H](O)[C@H]1C(=O)N2C(C(=O)O)=C(SCCN=CN)C[C@H]12,inactive,-3.32,inactive,–,–,–,inactive,inactive,inactive,inactive,inactive,–,–,–,–,–
CN1C[C@H](C(=O)N[C@]2(C)O[C@@]3(O)[C@@H]4CCCN4C(=O)[C@H](Cc4ccccc4)N3C2=O)C[C@@H]2c3cccc4[nH]cc(c34)C[C@H]21,inactive,-1.86,inactive,–,–,inactive,inactive,inactive,–,inactive,inactive,–,–,–,–,–
CN(C(=O)CCCOc1ccc2[nH]c(=O)ccc2c1)C1CCCCC1,–,–,inactive,inactive,inactive,inactive,inactive,–,inactive,inactive,inactive,–,–,–,1.44% (inactive),inactive
COC(=O)C1=C(C)NC(C)=C(C(=O)OCCN(C)Cc2ccccc2)C1c1cccc([N+](=O)[O-])c1 (configuration not stated),–,–,inactive,inactive,–,–,inactive,inactive,–,20 µM (active),35.5 µM (active),–,–,–,-4.56% (inactive),–
CN1CCN(C2=Nc3ccccc3Oc3ccc(Cl)cc32)CC1,inactive,-14.3,inactive,inactive,inactive,inactive,inactive,inactive,inactive,inactive,–,–,–,–,–,–
CCCCCCCC/C=C\CCCCCCCC(=O)NCc1ccc(O)c(OC)c1,inactive,-10.2,inactive,–,–,inactive,inactive,inactive,–,inactive,inactive,–,–,–,–,inactive
c1cc(CN2CCCCC2)cc(OCCCNc2nc3ccccc3s2)c1,inactive,-17,inactive,inactive,–,inactive,inactive,–,inactive,–,–,–,–,–,–,inactive
C[C@]12CC[C@@H]3c4ccc(O)cc4C[C@@H](CCCCCCCCCS(=O)CCCC(F)(F)C(F)(F)F)[C@H]3[C@@H]1CC[C@@H]2O (some centres not stated),–,–,inactive,–,–,inactive,inactive,–,–,inactive,inactive,–,–,–,–,–

# From PubChem BioAssay (NCATS)
